Experimental data from paper PMC7862700, “An all-to-all approach to the identification of sequence-specific readers for epigenetic DNA modifications on cytosine”.

What was measured:
Experiment in all cases: DAPPL (digital affinity profiling via proximity ligation, sequencing); 10 mM Tris-HCl pH 7.5, 50 mM NaCl, 1 mM DTT, 4% glycerol, room temperature, 30 min; GST-TFs on glutathione beads, 16-mer random dsDNA library, 0.1% formaldehyde crosslink after washing; high values mean tight binding
FEV = biological target: T1, FEV (Homo sapiens, UniProt Q99581 1-238); settings: protein: recombinant; tags: N-terminal GST; dsDNA, one strand shown
T1 sequence: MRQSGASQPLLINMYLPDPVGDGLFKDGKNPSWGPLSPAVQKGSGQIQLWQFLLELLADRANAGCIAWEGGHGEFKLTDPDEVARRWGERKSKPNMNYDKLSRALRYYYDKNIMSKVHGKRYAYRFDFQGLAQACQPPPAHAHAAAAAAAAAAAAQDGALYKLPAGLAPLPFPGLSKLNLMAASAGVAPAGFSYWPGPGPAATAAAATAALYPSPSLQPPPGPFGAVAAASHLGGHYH
How it was run: (§1)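 Human transcription factors were made in yeast as GST fusions, captured on glutathione beads and barcoded with DNA. With a tag-only sample included, the pool was incubated with 200 nmole of a random double-stranded 16-mer DNA library in Tris/NaCl/DTT/glycerol buffer at room temperature for 30 min, then crosslinked with 0.1% formaldehyde after washing, ligated by proximity, amplified and sequenced. For binding signal, each hexamer's read frequency for a factor is divided by its frequency for the tag-only sample.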

ETV5 = ETV5 (Homo sapiens, UniProt P41161 1-510); settings: protein: recombinant; tags: N-terminal GST; dsDNA, one strand shown
How it was run: as §1

HSF1 = HSF1 (Homo sapiens, UniProt Q00613 1-529); settings: protein: recombinant; tags: N-terminal GST; chain copies: 3; dsDNA, one strand shown
How it was run: as §1

SPIC = biological target: T2, SPIC (Homo sapiens, UniProt Q8N5J4 1-248); settings: protein: recombinant; tags: N-terminal GST; dsDNA, one strand shown
T2 sequence: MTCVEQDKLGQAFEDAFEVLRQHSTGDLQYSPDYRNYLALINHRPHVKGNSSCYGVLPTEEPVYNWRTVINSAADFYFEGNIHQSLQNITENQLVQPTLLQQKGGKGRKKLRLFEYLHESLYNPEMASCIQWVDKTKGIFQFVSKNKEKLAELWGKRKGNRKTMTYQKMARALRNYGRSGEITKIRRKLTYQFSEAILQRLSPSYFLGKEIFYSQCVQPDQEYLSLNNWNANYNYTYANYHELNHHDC
How it was run: as §1

ELF4 = ELF4 (Homo sapiens, UniProt Q99607 1-663); settings: protein: recombinant; tags: N-terminal GST; dsDNA, one strand shown
How it was run: as §1

ELK4 = biological target: T3, ELK4 (Homo sapiens, UniProt P28324-2 1-405); settings: protein: recombinant; tags: N-terminal GST; dsDNA, one strand shown
T3 sequence: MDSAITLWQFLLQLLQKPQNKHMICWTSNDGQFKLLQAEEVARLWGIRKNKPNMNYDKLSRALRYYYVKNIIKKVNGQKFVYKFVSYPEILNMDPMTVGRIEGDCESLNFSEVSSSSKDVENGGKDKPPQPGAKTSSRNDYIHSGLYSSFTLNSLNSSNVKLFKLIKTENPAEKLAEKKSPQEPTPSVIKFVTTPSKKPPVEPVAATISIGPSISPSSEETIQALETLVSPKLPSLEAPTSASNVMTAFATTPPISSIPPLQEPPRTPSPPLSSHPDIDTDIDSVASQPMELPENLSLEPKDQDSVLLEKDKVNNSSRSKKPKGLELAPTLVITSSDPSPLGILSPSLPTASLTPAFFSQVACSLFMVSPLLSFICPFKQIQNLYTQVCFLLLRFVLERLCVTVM
How it was run: as §1

ETV2 = biological target: T4, ETV2 (Homo sapiens, UniProt O00321 1-342); settings: protein: recombinant; tags: N-terminal GST; dsDNA, one strand shown
T4 sequence: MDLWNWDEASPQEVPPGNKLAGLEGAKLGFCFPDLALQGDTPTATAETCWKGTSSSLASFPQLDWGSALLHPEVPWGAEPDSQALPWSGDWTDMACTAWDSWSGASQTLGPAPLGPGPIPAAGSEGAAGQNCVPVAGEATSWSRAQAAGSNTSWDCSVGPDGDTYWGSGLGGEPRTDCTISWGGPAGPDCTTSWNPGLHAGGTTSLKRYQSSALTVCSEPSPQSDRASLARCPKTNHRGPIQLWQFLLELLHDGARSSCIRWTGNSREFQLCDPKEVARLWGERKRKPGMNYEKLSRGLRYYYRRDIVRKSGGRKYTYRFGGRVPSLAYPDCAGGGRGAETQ
How it was run: as §1

ELF3 = biological target: T5, ELF3 (Homo sapiens, UniProt P78545 1-371); settings: protein: recombinant; tags: N-terminal GST; dsDNA, one strand shown
T5 sequence: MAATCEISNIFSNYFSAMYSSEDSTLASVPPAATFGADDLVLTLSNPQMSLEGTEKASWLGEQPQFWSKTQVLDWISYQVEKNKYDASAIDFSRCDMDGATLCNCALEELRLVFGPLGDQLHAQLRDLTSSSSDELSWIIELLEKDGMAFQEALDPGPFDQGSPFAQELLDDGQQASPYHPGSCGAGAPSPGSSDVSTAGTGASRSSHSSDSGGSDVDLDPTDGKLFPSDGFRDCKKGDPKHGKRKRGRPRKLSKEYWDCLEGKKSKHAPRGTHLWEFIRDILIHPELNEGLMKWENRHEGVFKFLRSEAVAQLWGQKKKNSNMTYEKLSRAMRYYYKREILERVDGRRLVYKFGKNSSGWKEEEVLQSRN
How it was run: as §1

CRX = CRX (Homo sapiens, UniProt O43186 1-299); settings: protein: recombinant; tags: N-terminal GST; dsDNA, one strand shown
How it was run: as §1

ETV1 = ETV1 (Homo sapiens, UniProt P50549 1-477); settings: protein: recombinant; tags: N-terminal GST; dsDNA, one strand shown
How it was run: as §1

ERF = biological target: T6, ERF (Homo sapiens, UniProt P50548 1-548); settings: protein: recombinant; tags: N-terminal GST; dsDNA, one strand shown
T6 sequence: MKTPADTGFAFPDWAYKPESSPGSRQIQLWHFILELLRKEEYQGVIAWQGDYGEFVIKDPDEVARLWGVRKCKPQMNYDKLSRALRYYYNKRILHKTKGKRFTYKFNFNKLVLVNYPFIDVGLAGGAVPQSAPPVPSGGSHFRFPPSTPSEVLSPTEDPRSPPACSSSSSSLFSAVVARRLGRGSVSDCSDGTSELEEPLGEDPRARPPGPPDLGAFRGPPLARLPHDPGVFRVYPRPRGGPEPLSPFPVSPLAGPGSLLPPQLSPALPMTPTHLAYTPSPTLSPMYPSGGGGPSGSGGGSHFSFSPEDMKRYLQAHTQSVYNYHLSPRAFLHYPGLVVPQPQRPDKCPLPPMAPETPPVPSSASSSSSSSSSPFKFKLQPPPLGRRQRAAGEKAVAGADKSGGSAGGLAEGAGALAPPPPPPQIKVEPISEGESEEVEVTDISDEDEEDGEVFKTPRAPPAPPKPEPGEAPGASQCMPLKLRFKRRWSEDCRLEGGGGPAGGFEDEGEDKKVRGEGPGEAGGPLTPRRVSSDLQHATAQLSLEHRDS
How it was run: as §1

ETV3L = biological target: T7, ETV3L (Homo sapiens, UniProt Q6ZN32 1-361); settings: protein: recombinant; tags: N-terminal GST; dsDNA, one strand shown
T7 sequence: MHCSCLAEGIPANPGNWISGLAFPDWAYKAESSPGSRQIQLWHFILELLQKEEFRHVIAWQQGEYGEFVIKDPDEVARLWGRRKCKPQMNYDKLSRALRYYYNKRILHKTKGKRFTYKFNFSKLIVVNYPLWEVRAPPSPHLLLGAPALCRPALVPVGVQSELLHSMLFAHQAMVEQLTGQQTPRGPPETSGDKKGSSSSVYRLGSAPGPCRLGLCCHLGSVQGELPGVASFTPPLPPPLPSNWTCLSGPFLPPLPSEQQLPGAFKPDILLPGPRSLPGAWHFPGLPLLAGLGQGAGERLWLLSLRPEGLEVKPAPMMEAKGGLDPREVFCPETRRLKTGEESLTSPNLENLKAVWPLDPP
How it was run: as §1

ETS2 = biological target: T8, ETS2 (Homo sapiens, UniProt P15036 1-469); settings: protein: recombinant; tags: N-terminal GST; dsDNA, one strand shown
T8 sequence: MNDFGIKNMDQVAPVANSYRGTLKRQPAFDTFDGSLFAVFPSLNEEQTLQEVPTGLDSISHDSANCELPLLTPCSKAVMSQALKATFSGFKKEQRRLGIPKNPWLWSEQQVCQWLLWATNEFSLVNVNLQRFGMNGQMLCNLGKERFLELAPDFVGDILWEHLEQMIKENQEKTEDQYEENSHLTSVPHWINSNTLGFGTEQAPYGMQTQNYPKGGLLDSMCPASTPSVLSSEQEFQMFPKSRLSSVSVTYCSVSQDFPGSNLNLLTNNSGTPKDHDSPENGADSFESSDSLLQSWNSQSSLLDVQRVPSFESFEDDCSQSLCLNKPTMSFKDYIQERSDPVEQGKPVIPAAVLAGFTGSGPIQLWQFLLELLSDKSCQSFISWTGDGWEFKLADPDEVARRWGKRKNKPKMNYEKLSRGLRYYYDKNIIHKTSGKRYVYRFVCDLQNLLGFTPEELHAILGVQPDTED
How it was run: as §1

SPDEF = biological target: T9, SPDEF (Homo sapiens, UniProt O95238 1-335); settings: protein: recombinant; tags: N-terminal GST; dsDNA, one strand shown
T9 sequence: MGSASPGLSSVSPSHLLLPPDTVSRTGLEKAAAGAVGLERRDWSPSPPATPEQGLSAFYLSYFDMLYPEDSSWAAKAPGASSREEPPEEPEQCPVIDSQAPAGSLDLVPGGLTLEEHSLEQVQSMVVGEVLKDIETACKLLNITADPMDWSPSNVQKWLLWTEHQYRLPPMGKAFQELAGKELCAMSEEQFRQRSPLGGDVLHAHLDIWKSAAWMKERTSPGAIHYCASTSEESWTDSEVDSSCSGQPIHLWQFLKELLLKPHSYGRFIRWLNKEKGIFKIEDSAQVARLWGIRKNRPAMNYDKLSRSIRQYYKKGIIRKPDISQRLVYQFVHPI
How it was run: as §1

ETV7 = biological target: T10, ETV7 (Homo sapiens, UniProt Q9Y603 1-341); settings: protein: recombinant; tags: N-terminal GST; dsDNA, one strand shown
T10 sequence: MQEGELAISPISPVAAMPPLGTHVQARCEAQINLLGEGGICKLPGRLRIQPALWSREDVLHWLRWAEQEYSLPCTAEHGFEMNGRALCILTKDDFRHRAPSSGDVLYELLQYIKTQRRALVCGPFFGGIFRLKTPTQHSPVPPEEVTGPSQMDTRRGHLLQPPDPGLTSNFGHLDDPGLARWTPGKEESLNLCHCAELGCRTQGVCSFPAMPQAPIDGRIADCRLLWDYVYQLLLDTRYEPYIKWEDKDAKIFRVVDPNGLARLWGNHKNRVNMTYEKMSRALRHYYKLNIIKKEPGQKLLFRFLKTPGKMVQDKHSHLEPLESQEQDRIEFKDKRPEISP
How it was run: as §1

ELF5 = biological target: T11, ELF5 (Homo sapiens, UniProt Q9UKW6-2 1-255); settings: protein: recombinant; tags: N-terminal GST; dsDNA, one strand shown
T11 sequence: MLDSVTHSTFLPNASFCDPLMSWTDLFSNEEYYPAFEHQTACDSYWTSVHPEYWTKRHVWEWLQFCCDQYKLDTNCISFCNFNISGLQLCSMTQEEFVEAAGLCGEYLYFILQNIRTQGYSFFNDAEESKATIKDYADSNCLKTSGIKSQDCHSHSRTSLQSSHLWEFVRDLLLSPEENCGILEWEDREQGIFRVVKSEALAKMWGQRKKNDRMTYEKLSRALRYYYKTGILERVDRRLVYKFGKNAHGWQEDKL
How it was run: as §1

ETV3 = biological target: T12, ETV3 (Homo sapiens, UniProt P41162-2 1-143); settings: protein: recombinant; tags: N-terminal GST; dsDNA, one strand shown
T12 sequence: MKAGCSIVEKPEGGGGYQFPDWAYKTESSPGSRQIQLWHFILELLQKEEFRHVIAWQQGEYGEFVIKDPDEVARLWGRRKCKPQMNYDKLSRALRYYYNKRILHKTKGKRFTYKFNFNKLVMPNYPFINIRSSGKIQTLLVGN
How it was run: as §1

ETV6 = ETV6 (Homo sapiens, UniProt P41212 1-452); settings: protein: recombinant; tags: N-terminal GST; dsDNA, one strand shown
How it was run: as §1

Chain of ETV6 (P41212 whole entry): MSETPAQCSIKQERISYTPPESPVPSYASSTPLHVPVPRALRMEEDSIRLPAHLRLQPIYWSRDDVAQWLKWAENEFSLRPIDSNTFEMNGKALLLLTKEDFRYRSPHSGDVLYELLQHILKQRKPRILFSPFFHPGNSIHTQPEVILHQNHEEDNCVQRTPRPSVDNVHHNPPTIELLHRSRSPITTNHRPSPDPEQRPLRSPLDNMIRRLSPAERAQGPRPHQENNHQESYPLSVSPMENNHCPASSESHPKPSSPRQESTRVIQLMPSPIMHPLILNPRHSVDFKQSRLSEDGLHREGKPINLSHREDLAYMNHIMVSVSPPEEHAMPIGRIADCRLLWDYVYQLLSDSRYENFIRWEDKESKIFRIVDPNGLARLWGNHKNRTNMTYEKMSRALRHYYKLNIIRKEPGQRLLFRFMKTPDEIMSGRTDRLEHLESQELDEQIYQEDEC
Chain of ELF4 (Q99607 whole entry): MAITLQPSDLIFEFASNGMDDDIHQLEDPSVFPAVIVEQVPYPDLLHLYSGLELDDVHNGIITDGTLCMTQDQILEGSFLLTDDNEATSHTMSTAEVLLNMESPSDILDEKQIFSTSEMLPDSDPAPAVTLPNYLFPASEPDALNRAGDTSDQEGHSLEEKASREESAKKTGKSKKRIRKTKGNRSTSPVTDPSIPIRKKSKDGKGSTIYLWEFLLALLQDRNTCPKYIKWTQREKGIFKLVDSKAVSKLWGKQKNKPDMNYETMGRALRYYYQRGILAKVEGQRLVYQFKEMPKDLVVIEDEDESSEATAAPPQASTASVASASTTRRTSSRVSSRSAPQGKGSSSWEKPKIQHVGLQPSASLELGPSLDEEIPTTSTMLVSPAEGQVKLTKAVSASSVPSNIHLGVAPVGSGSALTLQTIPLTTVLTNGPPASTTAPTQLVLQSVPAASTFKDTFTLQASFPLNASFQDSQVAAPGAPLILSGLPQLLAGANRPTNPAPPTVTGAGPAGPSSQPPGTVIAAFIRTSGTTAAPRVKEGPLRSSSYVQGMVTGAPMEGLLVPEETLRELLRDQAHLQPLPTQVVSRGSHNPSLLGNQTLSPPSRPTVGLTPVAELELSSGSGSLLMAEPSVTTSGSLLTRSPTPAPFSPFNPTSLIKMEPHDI
Chain of HSF1 (Q00613 whole entry): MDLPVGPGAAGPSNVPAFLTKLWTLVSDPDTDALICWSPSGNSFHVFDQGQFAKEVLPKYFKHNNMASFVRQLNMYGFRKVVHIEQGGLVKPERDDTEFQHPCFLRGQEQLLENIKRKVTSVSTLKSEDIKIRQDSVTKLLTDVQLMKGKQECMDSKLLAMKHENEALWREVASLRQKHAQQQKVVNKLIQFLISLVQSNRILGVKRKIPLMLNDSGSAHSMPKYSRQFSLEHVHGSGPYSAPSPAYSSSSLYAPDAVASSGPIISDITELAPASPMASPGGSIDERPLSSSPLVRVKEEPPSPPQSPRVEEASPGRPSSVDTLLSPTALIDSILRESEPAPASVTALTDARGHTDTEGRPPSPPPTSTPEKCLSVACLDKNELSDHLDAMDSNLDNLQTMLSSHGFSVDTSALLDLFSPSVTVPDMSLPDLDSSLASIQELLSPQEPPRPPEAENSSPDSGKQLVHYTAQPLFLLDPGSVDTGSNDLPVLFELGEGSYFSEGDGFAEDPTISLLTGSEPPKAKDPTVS
Chain of CRX (O43186 whole entry): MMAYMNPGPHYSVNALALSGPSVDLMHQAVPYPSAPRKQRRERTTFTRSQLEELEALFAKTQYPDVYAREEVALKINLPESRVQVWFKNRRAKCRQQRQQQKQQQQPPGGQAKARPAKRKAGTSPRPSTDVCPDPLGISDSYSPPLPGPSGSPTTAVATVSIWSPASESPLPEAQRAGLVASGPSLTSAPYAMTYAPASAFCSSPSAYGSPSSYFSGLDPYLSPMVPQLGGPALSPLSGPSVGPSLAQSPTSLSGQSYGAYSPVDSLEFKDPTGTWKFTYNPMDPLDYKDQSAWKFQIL
Chain of ETV1 (P50549 whole entry): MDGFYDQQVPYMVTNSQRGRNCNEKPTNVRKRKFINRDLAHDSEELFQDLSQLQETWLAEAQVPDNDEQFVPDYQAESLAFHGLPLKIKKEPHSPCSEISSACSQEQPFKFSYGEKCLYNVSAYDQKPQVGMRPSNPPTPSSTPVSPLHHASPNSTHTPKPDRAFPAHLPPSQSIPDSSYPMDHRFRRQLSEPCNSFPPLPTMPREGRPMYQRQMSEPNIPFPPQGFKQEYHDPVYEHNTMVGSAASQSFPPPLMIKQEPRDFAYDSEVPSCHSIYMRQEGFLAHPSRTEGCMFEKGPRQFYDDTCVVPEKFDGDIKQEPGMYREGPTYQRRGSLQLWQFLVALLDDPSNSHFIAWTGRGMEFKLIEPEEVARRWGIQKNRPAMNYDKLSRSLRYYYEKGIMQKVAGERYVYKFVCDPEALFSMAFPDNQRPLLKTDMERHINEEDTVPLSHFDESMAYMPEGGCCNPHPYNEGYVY
Chain of ETV5 (P41161 whole entry): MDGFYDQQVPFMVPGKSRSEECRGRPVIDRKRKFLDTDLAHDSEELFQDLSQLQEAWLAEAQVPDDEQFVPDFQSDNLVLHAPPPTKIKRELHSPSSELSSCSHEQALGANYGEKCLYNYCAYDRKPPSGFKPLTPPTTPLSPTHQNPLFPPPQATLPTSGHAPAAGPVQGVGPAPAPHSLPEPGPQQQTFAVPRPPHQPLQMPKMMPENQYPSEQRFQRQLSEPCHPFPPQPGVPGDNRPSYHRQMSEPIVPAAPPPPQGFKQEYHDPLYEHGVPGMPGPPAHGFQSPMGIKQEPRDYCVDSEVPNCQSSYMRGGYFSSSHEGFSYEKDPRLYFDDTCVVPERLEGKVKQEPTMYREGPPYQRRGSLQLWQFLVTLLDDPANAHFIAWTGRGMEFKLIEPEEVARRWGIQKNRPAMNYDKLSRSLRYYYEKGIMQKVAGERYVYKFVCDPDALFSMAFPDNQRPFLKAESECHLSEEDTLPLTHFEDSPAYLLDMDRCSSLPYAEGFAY

TAGCTT
binding signal (FEV): 1.2 fold enrichment (6-mer frequency, TF over GST control) | binding signal (ETV5): 1.31 fold enrichment (6-mer frequency, TF over GST control) | binding signal (HSF1): 1.4 fold enrichment (6-mer frequency, TF over GST control) | binding signal (SPIC): 1.28 fold enrichment (6-mer frequency, TF over GST control) | binding signal (ELF4): 1.1 fold enrichment (6-mer frequency, TF over GST control) | binding signal (ELK4): 1.21 fold enrichment (6-mer frequency, TF over GST control) | binding signal (ETV2): 1.15 fold enrichment (6-mer frequency, TF over GST control) | binding signal (ELF3): 1.33 fold enrichment (6-mer frequency, TF over GST control) | binding signal (CRX): 1.83 fold enrichment (6-mer frequency, TF over GST control) | binding signal (ETV1): 1.2 fold enrichment (6-mer frequency, TF over GST control) | binding signal (ERF): 1.29 fold enrichment (6-mer frequency, TF over GST control) | binding signal (ETV3L): 1.24 fold enrichment (6-mer frequency, TF over GST control) | binding signal (ETS2): 1.29 fold enrichment (6-mer frequency, TF over GST control) | binding signal (SPDEF): 1.08 fold enrichment (6-mer frequency, TF over GST control) | binding signal (ETV7): 1.16 fold enrichment (6-mer frequency, TF over GST control) | binding signal (ELF5): 1.22 fold enrichment (6-mer frequency, TF over GST control) | binding signal (ETV3): 1.16 fold enrichment (6-mer frequency, TF over GST control) | binding signal (ETV6): 1.28 fold enrichment (6-mer frequency, TF over GST control)
